The text below walks through data of PubChem BioAssay (NCI).

Molecules are shown by their SMILES. The panel holds about 83,000 compounds, 20% with a hit somewhere; the sample as a whole holds those more often.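 Testing used 96-well plates and a 48-hour single-concentration exposure. Example: -40 means 40% of the starting cells died.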 Unmarked numbers belong to inactive results. The source made the active and inactive calls. Rule for the calls: active = growth percent below 10; inactive = the rest.

The test system of the experiment is HL-60(TB) leukemia. Briefly: NCI-60 one-dose screen, 48 h (100 = growth as untreated, 0 = no growth, -100 = all killed). The note with it: 10 µM unless noted.
With `CC1=CC(=NC(=O)CBr)C=C/C1=N\S(=O)(=O)c1ccccc1`, the growth was 67.2%.
`COc1ccc(-c2nc(SCC(C)C)nc(Nc3ccc(C(=O)O)cc3)c2C#N)cc1`: the growth was 99.7%.
The result for `O=[N+]([O-])c1cc[n+]([O-])cc1` reads 36.1%; that for `Clc1ccc(-c2cn(-c3ccccc3)c(-c3ccccc3)n2)c(Cl)c1`, 52.1%; that for `O=C(/C=C/c1cccc(Oc2ccccc2)c1)c1ccc(Nc2nc(Nc3ccc(F)cc3)nc(Nc3ccc(Cl)cc3)n2)cc1`, -38.2% (active).
The same measure for `O=C1C=CC(=O)N1c1ccc(I)cc1Cl`: 97.9%; for `Nc1nc2ccccc2c2c(=O)c3cc(F)ccc3sc12`: 99.4%; for `CCCNC(=O)Oc1ccc(/C(=C(/C)Cc2ccc(OC)cc2)c2ccc(OCCN3CCCCC3)cc2)cc1`: 58.6%.
The same measure for `CCOc1ccc(-n2nc(C(=O)NCc3ccccc3OC)nc2-c2cc(OC)c(OC)c(OC)c2)cc1`: 19.1%; for `O=C(O)/C=C\C(=O)Nc1ccc2c(c1)Cc1cc(F)ccc1-2`: 100%.
As for `NS(=O)(=O)c1ccc(NC2=C(Cl)C(=O)c3ccccc3C2=O)cc1`, the growth is 87.6%.
Consider `OCCOSCCO`, for which the growth was 99.1%.
The result for `Cc1c2c(cc[n+]1Cc1ccccc1)c1ccc(OCc3ccccc3)cc1n2Cc1ccccc1` reads -54.1% (active); that for `Cc1c(-c2ccccc2)[nH]c2ccccc12`, 106%.
Consider `O=C(CN1CCN(c2cc3c(cc2F)c(=O)c(C(=O)O)cn3C2CC2)CC1)Nc1ccc(C(=O)/C=C/c2ccccc2)cc1`, for which the growth was 40.9%.
`O=C(/C=C/C(Cl)(Cl)Cl)Nc1ccc(Cl)cc1`: the growth was 34.5%.
Take `C1CCc2onc(-c3noc4c3CCCCC4)c2CC1`: the growth is 102%.
As for `COc1ccc(/C=N/NC(=O)c2cnn(CC(O)Cc3ccccc3)c2N)cc1OC1CCCC1` (stereo not given), the growth was 105%.
Consider `CC(=O)SC1CC(=O)C=C2CCC3C4CCC(=O)OC4(C)CCC3C21C` (stereo not given), for which the growth was 103%.
The result for `CC(C)(C)c1nn(-c2ccccc2)c2c1CC1(CN2Cc2ccc3c(c2)OCO3)C(=O)c2ccccc2C1=O` reads 102%; that for `COc1ccc(C2=Nc3c(C)nn(-c4ccccc4)c3NC(c3ccc(Oc4ccnc5cc(Cl)ccc45)c(OC)c3)C2)cc1` (stereo not given), 90.8%.
The same measure for `O=C1CCC23OC(c4ccccc4N12)C(O)C(O)C3O` (stereo not given): 97%; for `CCCCC/C(C)=N\NC(N)=S`: 96.5%; for `Cc1c(O)cccc1O`: 110%.
The same measure for `COc1cc2c(cc1OCCCOc1cc3c(cc1OC)C(=O)N1CC(F)(F)C[C@H]1C=N3)N=C[C@@H]1CC(F)(F)CN1C2=O`: -12.2% (active); for `N#CSCC1CC(O)(c2ccccc2)CC(c2ccc(F)cc2)O1` (stereo not given): -38.7% (active).
`COc1cccc(Sc2ccc([N+](=O)[O-])c3no[n+]([O-])c23)c1`: the growth is 2.91% (active).
The same measure for `ClCc1c(Cl)c(Cl)c(Cl)c(CCl)c1Cl`: 80.4%.
For the compound `Cc1ccc(-c2cc(C(=O)Nc3ccc(S(=O)(=O)N4CCCCC4)cc3)[nH]n2)c(O)c1`, the growth is 48.7%.
As for `CCCCCCCCCCCCCOC(=O)c1c(C)[nH]c(/C=C2\N=C(c3ccc[nH]3)C=C2OC)c1C`, the growth is 9.46% (active).
The result for `CC(C(C(=O)N1CCCCC1)N1CCCCC1)N1CCCCC1` (stereo not given) reads 104%; that for `C=C1C(=O)O[C@H]2[C@H]1CC/C(CNC(=O)/C=C/c1ccc(Cl)cc1Cl)=C\CC[C@@]1(C)O[C@@H]21`, -27.4% (active); that for `O=C1/C(=C\c2cccn2Cc2ccc(Cl)cc2)c2ccccc2N1c1c(Cl)cccc1Cl`, 79.7%.
The result for `Cc1c(Cl)cccc1NC(=O)c1sc2nc3c(cc2c1N)CCCC3` reads 5.57% (active).
The same measure for `CC(C)CCC[C@@H](C)[C@H]1CCC2C3=CCn4c(=O)ccc(=O)n4C3CC[C@@]21C` (stereo not given in full): -43.3% (active); for `NC(=O)OCCn1cc(-c2nc(-c3c[nH]c4ncccc34)cs2)c2ccccc21`: 6.14% (active).
Turning to `COc1cc(-c2nc3ccccc3o2)cc(CN2CCCCC2)c1O`, the growth is 11.9%.
Regarding `Nc1nc(Nc2ccccc2)c2ncn(Cc3cc4c(cc3Br)OCO4)c2n1`, the growth is -11.7% (active).
The result for `CNC1=CC(=O)c2c(C(=O)OC)c(C)[n+]([O-])c(C)c2C1=O` reads 29%; that for `C#CCNc1nc(NCCNC(=O)CCl)nc(N(C)CCCCc2ccccc2)n1`, 107%.
